Several values for one entry are separate records, joined by “and”; a condition that tells them apart may be missing. Equal values may be shown once. Unmarked numbers belong to inactive results. Records with an inconclusive call do not appear. More than one record can exist for a structure, and the calls need not agree. Activity calls are given as the source filed them. Unless noted, the call rests on the fitted dose curve; in most records, active means well fitted inhibition curve with a large enough effect; inconclusive means small, poorly fitted or top-dose-only effect; inactive means flat fitted curve, though single readings scatter.

A short description of test [1]: Drug repurposing screens with cells derived from glioblastoma tumor samples (AID 1345199). Further: nearly all actives have a fitted effect of over 40% in size. Further: potency means the concentration at half of the fitted maximal effect. On activity, negative = cell killing: on the % scale 0 is the no-effect control and ±100 the full control effect. The conditions noted are these: GBM patient neurospheres viability, ATP luminescence, 48 h. The method, boiled down:
(§1)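 Four patient lines of CD133+ GBM neurospheres were screened at several concentrations; hits were retested in those lines plus three slower-growing GBM lines, using 48-hour treatment and ATP-based viability.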

Test [2] relates to astro (control astrocytes). Described as above. The conditions noted are these: viability, ATP luminescence, 48 h; series mostly up to 45.9 µM. The procedure, abridged:
as §1

Test [3] addresses Nuclear receptor subfamily 1 group I member 2 (Rattus norvegicus) (UniProt Q9R1A7). In words: qHTS assay for small molecule activators of the rat pregnane X receptor (rPXR) signaling pathway (AID 651751; call rule not given here; further: 0% is about no effect). The conditions noted are these: rPXR reporter cells, luciferase (One-Glo), 24 h.
A short description of test [4]: qHTS assay for small molecule activators of the human pregnane X receptor (PXR) signaling pathway (AID 720659; call rule not given here; further: 0% is about no effect). The conditions noted are these: DPX-2 HepG2 CYP3A4-luciferase, 24 h; series mostly up to 92.3 µM.
Setting [5] is: at 45.9 µM (top of the series), tumour line B.
Setting [6] is: at 45.9 µM (top of the series), tumour line D.
The mark [7] stands for this setting: at 46 µM (top of the series), tumour line A.
Setting [8] is: at 46.1 µM (top of the series), tumour line C.

Nuclear receptor subfamily 1 group I member 2 (Rattus norvegicus), sequence (Q9R1A7 whole entry, looked up): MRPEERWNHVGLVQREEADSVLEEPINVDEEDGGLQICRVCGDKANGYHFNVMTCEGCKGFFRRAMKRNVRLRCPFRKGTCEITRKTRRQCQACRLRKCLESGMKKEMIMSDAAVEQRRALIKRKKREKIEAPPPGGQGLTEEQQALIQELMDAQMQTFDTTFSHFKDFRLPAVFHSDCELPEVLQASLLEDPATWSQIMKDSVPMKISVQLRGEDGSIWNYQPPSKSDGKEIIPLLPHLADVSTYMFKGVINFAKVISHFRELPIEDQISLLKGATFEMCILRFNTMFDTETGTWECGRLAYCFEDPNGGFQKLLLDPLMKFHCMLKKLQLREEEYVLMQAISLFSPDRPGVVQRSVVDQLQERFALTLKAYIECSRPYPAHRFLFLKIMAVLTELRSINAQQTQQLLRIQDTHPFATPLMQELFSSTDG

With `C[C@H]1C[C@@H]2[C@H]([C@@H](O)C[C@@]3(C)[C@H]2CC[C@]3(O)C(=O)COC(=O)CCC(=O)O)[C@@]2(C)C=CC(=O)C=C12`, the activity, negative = cell killing in test [1] (setting [5]) was -16.2%; in test [1] (setting [6]), -23.4%; in test [1] (setting [7]), -16.8%; in test [1] (setting [8]) it was -3.84%. For the same compound, the Potency entry in test [2] is “inactive”.
On the same counts, the results for `C=C1CC2C3CCC4=CC(=O)C=C[C@]4(C)[C@@]3(F)[C@@H](O)C[C@]2(C)[C@@]1(O)C(=O)COC(C)=O` (stereo not given in full) are -0.0683%, 11.1%, -20%, -4.46% and “inactive”.
Take `Nc1c(CC(=O)O)cccc1C(=O)c1ccccc1`: the activity, negative = cell killing is -6.42% and -16.2% in test [1] (setting [5]); 1.99% and -19.1% in test [1] (setting [6]); -11.4% in test [1] (setting [7]); -6.15% and -12.2% in test [1] (setting [8]). Further, the Potency entry in test [2] was “inactive”.
In the case of `CC(=O)S[C@@H]1CC2=CC(=O)CC[C@]2(C)[C@H]2CC[C@@]3(C)[C@@H](CC[C@@]34CCC(=O)O4)[C@H]12`, the activity, negative = cell killing in test [1] (setting [5]) was -27.2%; in test [1] (setting [6]) it was -26.7%; in test [1] (setting [8]) it was -22.4%. Also, in test [1] (tumour line A), the Potency is 10 µM (active). The Potency entry in test [2] was “inactive”.
As to `CCCN(CC)C(CC)C(=O)Nc1c(C)cccc1C` (stereo not given), the activity, negative = cell killing was -5.49% in test [1] (setting [5]), -11.8% in test [1] (setting [6]), -28.6% in test [1] (setting [7]) and -9.76% in test [1] (setting [8]). Further, the Potency entry in test [2] is “inactive”.
Regarding `NCCCC[C@H](NC(=O)[C@@H]1CCCN1C(=O)[C@@H]1CSSC[C@H](N)C(=O)N[C@@H](Cc2ccc(O)cc2)C(=O)N[C@@H](Cc2ccccc2)C(=O)N[C@@H](CCC(N)=O)C(=O)N[C@@H](CC(N)=O)C(=O)N1)C(=O)NCC(N)=O`, the activity, negative = cell killing in test [1] (setting [5]) is -6.49% and -12.6%; in test [1] (setting [6]) it was -7.59% and -12.4%; in test [1] (setting [7]), -33.8%; in test [1] (setting [8]) it was 13.1%. The Potency entry in test [2] was “inactive”.
On to `CCCCCC(O)/C=C/C=O` (stereo not given), for which the activity, negative = cell killing in test [1] (setting [5]) was 5.27%; in test [1] (setting [6]), -8.74%; in test [1] (setting [7]) it was -27.6%; in test [1] (setting [8]), 8.89%. For the same compound, in test [2], the Potency entry was “inactive”.
Turning to `NC(=O)C[C@@H](N)C(=O)O`, the activity, negative = cell killing is 8.61% in test [1] (setting [5]), -4.07% in test [1] (setting [6]), 26.7% in test [1] (setting [7]) and 22.9% in test [1] (setting [8]). The Potency entry in test [2] is “inactive”.
For `CC1(C)C2CC[C@]3(C)[C@H](C(=O)C=C4[C@@H]5C[C@@](C)(C(=O)O)CC[C@]5(C)CC[C@]43C)[C@@]2(C)CC[C@@H]1O[C@H]1O[C@H](C(=O)O)[C@@H](O)[C@H](O)[C@H]1O[C@@H]1O[C@H](C(=O)O)[C@@H](O)[C@H](O)[C@H]1O` (stereo not given in full), the activity, negative = cell killing is -4.03% in test [1] (setting [5]), -9.47% in test [1] (setting [6]), -26.6% in test [1] (setting [7]) and -1.2% in test [1] (setting [8]). Moreover, the Potency result in test [2] is “inactive”.
In the case of `C/C(=C(/CCO)SSCC1CCCO1)N(C=O)Cc1cnc(C)nc1N` (stereo not given), the activity, negative = cell killing in test [1] (setting [5]) was -8.31% and -21.8%; in test [1] (setting [6]), -10.4% and -21.6%; in test [1] (setting [8]), -12.1% and -0.697%. Moreover, the Potency in test [1] (tumour line A) was 25.1 µM (active). Further, in test [2], the Potency result is “inactive”.
Turning to `O=S(=O)(O)Oc1ccc(C(c2ccc(OS(=O)(=O)O)cc2)c2ccccn2)cc1`, the activity, negative = cell killing in test [1] (setting [5]) is 0.447%; in test [1] (setting [6]) it was -9.15%; in test [1] (setting [7]), 21.1%; in test [1] (setting [8]) it was 10.6%. In addition, in test [2], the Potency result was “inactive”.
With `CC(=O)OCC(=O)[C@@]1(O)[C@H](C)C[C@H]2[C@@H]3C[C@H](F)C4=CC(=O)C=C[C@]4(C)[C@H]3[C@@H](O)C[C@@]21C`, the activity, negative = cell killing is 1.71% in test [1] (setting [5]), 2.28% in test [1] (setting [6]), -12.7% in test [1] (setting [7]) and 13.2% in test [1] (setting [8]). The Potency result in test [2] was “inactive”.
`CCC(c1ccccc1)c1noc(CCN(CC)CC)n1` (stereo not given): the activity, negative = cell killing is -14.3% in test [1] (setting [5]), -10.2% in test [1] (setting [6]) and -2.54% in test [1] (setting [8]). Moreover, the Potency result in test [2] was “inactive”.
Turning to `C=C1C(=C/C=C2\CCC[C@]3(C)[C@@H]([C@H](C)CCCC(C)(C)O)CC[C@@H]23)C[C@@H](O)C[C@@H]1O`, the activity, negative = cell killing in test [1] (setting [5]) is -26.6%. Besides, the Potency in test [1] (tumour line A) was 17.8 µM (active); in test [1] (tumour line D) it was 20 µM (active); in test [2], 22.4 µM (active).
In the case of `CN(C(=O)CO)c1c(I)c(C(=O)NCC(O)CO)c(I)c(C(=O)NCC(O)CO)c1I` (stereo not given), the activity, negative = cell killing in test [1] (setting [5]) was -7.14%; in test [1] (setting [6]) it was -10.4%; in test [1] (setting [8]), -4.09%. For the same compound, the Potency result in test [2] is “inactive”.
The like results for `COc1cc(C[C@@H]2NCCc3cc(O)c(O)cc32)cc(OC)c1OC` were, in that order, 13.6%, -12.2%, -8.42% and “inactive”.
Consider `Cc1ccc(C2(O)CCN(CCCC(=O)c3ccc(F)cc3)CC2)cc1`, for which the activity, negative = cell killing in test [1] (setting [5]) was -26.3%. Moreover, the figures for the Potency in test [1] (tumour line A) and in test [1] (tumour line D) were 6.31 µM (active) and 12.6 µM (active), respectively. The Potency entry in test [2] was “inactive”.
Regarding `CN(C)Cc1ccccc1`, the activity, negative = cell killing in test [1] (setting [5]) was -9.24%; in test [1] (setting [6]), 4.8%; in test [1] (setting [7]), -29.4%; in test [1] (setting [8]), -2.01%. Moreover, the max response in test [3] was 2.69%. Besides, the result in test [4] was inactive.
For the compound `O.O=C([O-])CC([S-])C(=O)[O-].[Au+].[Na+].[Na+]` (stereo not given), the activity, negative = cell killing was -5.96% in test [1] (setting [5]), 2.25% in test [1] (setting [6]) and 15.2% in test [1] (setting [8]). Moreover, in test [2], the Potency result was “inactive”.

The values are drawn from PubChem BioAssay (NCATS).
